Potency and activation data for 40 compounds are collected here from PubChem BioAssay (Tox21).

Results filed as inconclusive are left out. Entries that show only a call come without a potency. Activity calls are given as the source filed them. Calls come from the whole dose curve. Non-standard residues stand in square brackets, D forms with d. Residues, ends and D or L forms follow the SMILES beside them. *: point of attachment. Sta = CC(C)C[C@H](N)[C@@H](O)CC(=O)O; Isovaleryl = CC(C)CC(=O)*

Chain of Retinoic acid receptor RXR-alpha (Homo sapiens) (P19793 whole entry, looked up): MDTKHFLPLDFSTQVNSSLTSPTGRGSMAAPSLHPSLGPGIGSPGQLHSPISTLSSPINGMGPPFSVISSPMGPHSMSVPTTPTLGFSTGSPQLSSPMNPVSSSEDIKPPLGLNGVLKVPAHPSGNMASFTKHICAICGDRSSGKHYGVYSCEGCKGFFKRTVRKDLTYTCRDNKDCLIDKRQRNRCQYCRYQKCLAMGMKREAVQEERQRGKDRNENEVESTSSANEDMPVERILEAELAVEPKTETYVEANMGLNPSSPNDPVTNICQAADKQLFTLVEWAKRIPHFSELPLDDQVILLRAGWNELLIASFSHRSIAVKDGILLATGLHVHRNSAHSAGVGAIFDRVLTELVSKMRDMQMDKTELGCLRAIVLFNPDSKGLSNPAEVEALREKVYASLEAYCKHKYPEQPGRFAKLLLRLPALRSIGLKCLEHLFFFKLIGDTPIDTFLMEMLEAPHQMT

For this assay, the target named is Retinoic acid receptor RXR-alpha (Homo sapiens) (UniProt P19793). Description: qHTS assay to identify small molecule agonists of the RXR signaling pathway (AID 1159527). Note: nearly all actives have a fitted effect of over 35% in size. As to conditions: HEK293T RXRa-UAS-bla, beta-lactamase ratio, 16 h; series mostly up to 76.8 µM. The text has this:
U.S. Tox21 Program National Center for Advancing Translational Sciences [NCATS] NIH Chemical Genomics Center [NCGC] U.S. Environmental Protection Agency [EPA] National Institutes of Environmental Health Sciences [NIEHS] National Toxicology Program [NTP] U.S. Food and Drug Administration [FDA] Tox21 Assay Overview: The Retinoid X receptor (RXR), a nuclear hormone receptor expressed in liver, spleen, placenta, epidermis, central nervous system. These receptors are able to form homo and heterodimers with other nuclear receptors and due to this heterodimerizing ability, RXR functions as master regulators producing diverse physiological effects. Three subtypes of RXR exist; alpha, beta and gamma. Retinoid X receptor alpha (RXR-alpha) has potential roles in metabolic signaling pathways, skin alopecia, dermal cysts, cardiac development, insulin sensitization etc. Therefore screening environmental chemicals on RXR-alpha signaling can be used for the studies focused on such therapeutic applications. For quantification of RXR-alpha ligands signaling, GeneBLAzer RXR alpha-UAS-bla HEK 293T (Life Technologies, Carlsbad, CA) cells containing a beta-lactamase reporter-gene under control of Retinoid X receptor-alpha response element were used to screen Tox21 10K library.
Tox21 Assay Protocol Summary: RXR-alpha HEK 293T cells were dispensed at 2,000 cells/6 uL of assay medium containing 2% charcoal-stripped FBS using a Multidrop Combi (ThermoFisher Scientific, Waltham, MA) dispenser. The assay was performed in black wall/clear-bottom 1536-well plates (Greiner Bio-One North America Inc. Monroe, NC). 9-cis retinoic acid was used as a positive control in the agonist mode screen. After the assay plates were incubated at 37 C and 5% CO2 for 5 hr, 23 nL of compounds dissolved in DMSO, positive controls or DMSO only were transferred to the assay plate by a Pintool station (Kalypsys, San Diego, CA). The assay plates were incubated at 37 C and 5% CO2 for 16 hr. One uL of LiveBLAzer B/G FRET substrate (Life Technologies) was added using a Flying Reagent Dispenser (Aurora Discovery, San Diego, CA) and the plates were incubated at room temperature for 2 hr. Fluorescence intensity (405 nm excitation, 460/530 nm emission) was measured using an Envision plate reader (PerkinElmer, Shelton, CT).
For `CCCc1ccc(O)c(OC)c1`, the Potency result is “inactive”.
Still for that read-out and setting: for `COC(=O)c1c(C)cc(O)c(C)c1O` the value was “inactive”.
The same measure, in the same setting: with `Cc1cc(C)c(N)c(Cl)c1` the entry was “inactive”; with `CC(C)(C)C(=O)NCCCC(=O)O`, “inactive”; with `CCO/C=C1\N=C(c2ccccc2)OC1=O`, “inactive”.
In the case of `C/C=C(\C)C=O`, the Potency entry is “inactive”.
Turning to `C=C(C)C(=O)OCCOC1CC2CC1C1C=CCC21` (stereo not given), the Potency entry was “inactive”.
Still for that read-out and setting: with `COC(C)(C)CC(C)=O` the entry was “inactive”.
As for `O=C(O)CCCCCCCCCC(=O)O`, the Potency entry was “inactive”.
In the case of `C=CC(=O)CC`, the Potency result is “inactive”.
The same measure, in the same setting: with `O=Cc1ccc(C(=O)O)cc1` the entry was “inactive”; with `CCOC(=O)[C@H](CCc1ccccc1)N[C@H]1CS[C@H](c2cccs2)CN(CC(=O)O)C1=O`, “inactive”; with `NNC(=O)OCc1ccccc1`, “inactive”.
Still for that read-out and setting: with `CC(=O)OC1CCC(C(C)(C)C)CC1` (stereo not given) the entry was “inactive”; with `C[n+]1ccccc1/C=N/O`, “inactive”.
For the compound `CCNC(=O)C(C)OC(=O)Nc1ccccc1` (stereo not given), the Potency result is “inactive”.
With `O=C1Nc2ccccc2C1=O`, the Potency result was “inactive”.
Same read-out and setting: for `COc1cc(S(N)(=O)=O)cc(C(=O)O)c1OC` the value was “inactive”.
Still for that read-out and setting: for `CC(C)(C)OC=O` the value was “inactive”; for `CC(CN1CC(=O)NC(=O)C1)N1CC(=O)NC(=O)C1` (stereo not given), “inactive”; for `CCOC(=O)CC(C(C)=O)C(C)=O`, “inactive”.
Same read-out and setting: with `CC(C)CC(=O)N[C@H](C(=O)N[C@H](C(=O)N[C@@H](CC(C)C)[C@@H](O)CC(=O)N[C@@H](C)C(=O)N[C@@H](CC(C)C)[C@@H](O)CC(=O)O)C(C)C)C(C)C` (Isovaleryl-VV[Sta]A[Sta]-OH) the entry was “inactive”; with `C/C(=N\O)c1ccc(OCC(=O)N2CCCCC2)cc1`, “inactive”.
Consider `CCc1ncc(C)[nH]1`, for which the Potency result is “inactive”.
On the same count and under the same terms, for `C/C(Cl)=C/CCl` the value was “inactive”; for `NCC1CCC(C(=O)Oc2ccc(CCC(=O)O)cc2)CC1` (stereo not given), “inactive”.
Still for that read-out and setting: with `CC1=C(O)C(=O)CO1` the entry was “inactive”.
As to `CC(=O)c1ccc(O)c(C(N)=O)c1`, the Potency result is “inactive”.
Regarding `N=C(N)N1CCc2ccccc2C1`, the activation was 5.64% [at 6.98 µM] (inactive).
Regarding `COc1ccc2cc(CCC(C)=O)ccc2c1`, the Potency entry was “inactive”.
Consider `C[C@@H]1CC[C@@]2(OC1)O[C@H]1C[C@H]3[C@@H]4CC[C@H]5C[C@@H](O)CC[C@]5(C)[C@H]4CC(=O)[C@]3(C)[C@H]1[C@@H]2C`, for which the activation was 2.2% [at 6.98 µM] (inactive).
For `C/C=C/C(=O)CCCC`, the Potency result was “inactive”.
On the same count and under the same terms, for `CC(C)(C)c1ccc(C(=O)CCCCl)cc1` the value was “inactive”.
Still for that read-out and setting: for `COCCCOc1cc(C[C@@H](C[C@H](N)[C@@H](O)C[C@H](C(=O)NCC(C)(C)C(N)=O)C(C)C)C(C)C)ccc1OC` the value was “inactive”; for `CC(C)C(=O)Nc1cccc(C2CN3CCSC3=N2)c1` (stereo not given), “inactive”.
`CC(C)CC(O)Cc1ccccc1` (stereo not given): the Potency entry is “inactive”.
In the case of `CC(C)(C)C(=O)CC(=O)C(C)(C)C`, the Potency result was “inactive”.
The same measure, in the same setting: for `CCCCC(CC)CCC(CC(C)C)OS(=O)(=O)O` (stereo not given) the value was “inactive”; for `CCCCNCC`, “inactive”; for `Cc1cccc(N)n1`, “inactive”.
